Experimental data as given in PubChem BioAssay (Tox21).
Records with an inconclusive call do not appear. Entries that show only a call come without a potency. Activity calls are given as the source filed them. Calls follow the shape of the dose curve; as a rule, active = well fitted activation curve with a large enough effect in the repeat runs; inconclusive = weak or mixed curves; inactive = no such curve, though single readings can be large or run the other way.
Potency is read from the fitted curve at half-maximal effect.

Test: qHTS assay for small molecules that induce genotoxicity in human embryonic kidney cells expressing luciferase-tagged ATAD5 (AID 651632); also: nearly all actives have a fitted effect of over 15% in size
Conditions: HEK293T ATAD5-luciferase induction, 16 h; series mostly up to 83.3 µM
Description: U.S. Tox21 Program National Center for Advancing Translational Sciences [NCATS] NIH Chemical Genomics Center [NCGC] U.S. Environmental Protection Agency [EPA] National Institutes of Environmental Health Sciences [NIEHS] National Toxicology Program [NTP] U.S. Food and Drug Administration [FDA] Tox21 Assay Overview: As cancer cells divide rapidly and during every cell division they need to duplicate their genome by DNA replication. The failure to do so results in the cancer cell death. Based on this concept, many chemotherapeutic agents were developed but have limitations such as low efficacy and severe side effects etc. A new cell based assay was developed to find the compounds that effectively block DNA replication either by directly damaging DNA or by inhibiting other cellular mechanisms. Enhanced Level of Genome Instability Gene 1 (ELG1; human ATAD5) protein levels increase in response to various types of DNA damage. Using a luciferase reporter-gene tagged with ATAD5, a cell-based assay [developed by Kyungjae Myung, NHGRI, NIH] was used to measure the induction of ATAD5 in human embryonic kidney cells (HEK293T). So, increase in luciferase activity can be used to identify the compounds that cause genetic stress.
Tox21 Assay Protocol Summary: For genotoxicity screening, 2,000 cells in 5 uL/well were dispensed into white, solid-bottom 1536-well plates using a Multidrop Combi (Thermo Scientific) dispenser. Following transfer of 23 nL compound or DMSO vehicle by a pin tool, the plates were incubated 16 hr at 37C and 5% CO2. 5 ul Amplite (AAT Bioquest, Inc.) was then added to each plate and following 30 min incubation at room temperature, luciferase activity was quantified on a ViewLux CCD-based plate reader.
For `CC[C@H]1OC(=O)[C@H](C)C(=O)[C@H](C)[C@@H](O[C@@H]2O[C@H](C)C[C@H](N(C)C)[C@H]2O)[C@](C)(OC)C[C@@H](C)C(=O)[C@H](C)[C@H]2N(CCCCn3cnc(-c4cccnc4)c3)C(=O)O[C@]12C`, the Potency was “inactive”. With `CC(C)(O/N=C(\C(=O)N[C@@H]1C(=O)N2C(C(=O)[O-])=C(C[n+]3ccccc3)CS[C@H]12)c1csc(N)n1)C(=O)O` the Potency was “inactive”. With `O=C1CCC(c2ccccc2)(C2CCN(Cc3ccccc3)CC2)C(=O)N1` (stereo not given) the Potency was “inactive”. In the case of `NC[C@H]1O[C@H](O[C@H]2[C@H](O)[C@@H](O[C@H]3O[C@H](CO)[C@@H](O)[C@H](N)[C@H]3O)[C@H](N)C[C@@H]2N)[C@H](N)C[C@@H]1O`, the Potency is reported as “inactive”. With `CON=C1C[C@]2(C[C@@H]3C[C@@H](C/C=C(\C)C[C@@H](C)/C=C/C=C4\CO[C@@H]5[C@H](O)C(C)=C[C@@H](C(=O)O3)[C@]45O)O2)O[C@H](/C(C)=C/C(C)C)[C@H]1C` the Potency was “inactive”. In the case of `CCCOC(=O)c1ccc(O)cc1`, the Potency is reported as “inactive”. In the case of `CCC(C)(C)c1ccc(CC(C)CN2C[C@@H](C)O[C@@H](C)C2)cc1` (stereo not given in full), the Potency is reported as “inactive”. In the case of `CCCCC/C=C\C=C\C(=O)OCC`, the Potency is reported as “inactive”. In the case of `C[S+](C)CCC(N)C(=O)O` (stereo not given), the Potency is reported as “inactive”. For `NS(=O)(=O)c1cc(Cl)c(Cl)c(S(N)(=O)=O)c1`, the Potency was “inactive”. In the case of `CC(=O)Nc1ccc(OC(C)=O)cc1`, the Potency is reported as “inactive”. With `Nc1c(CC(=O)O)cccc1C(=O)c1ccccc1` the Potency was “inactive”. For `COc1ccc(/C=C/C(=O)O)cc1`, the Potency was “inactive”. In the case of `COC(=O)[C@H]1[C@H]2C[C@H]3c4[nH]c5ccccc5c4CCN3C[C@H]2CC[C@@H]1O`, the Potency is reported as “inactive”. For `CCCCCCOC(=O)c1cccnc1`, the Potency was “inactive”. With `C=C1[C@H](CO)[C@@H](O)C[C@@H]1n1cnc2c(=O)[nH]c(N)nc21` the Potency was “inactive”. For `CC(C)=CCC/C(C)=C/CC/C(C)=C/CC/C(C)=C/CC1=C(C)C(=O)c2ccccc2C1=O`, the Potency was “inactive”. With `CNC(=O)OCc1cccc(COC(=O)NC)n1` the Potency was “inactive”. For `CC(C)OC(=O)Nc1ccc2nc(-c3cscn3)[nH]c2c1`, the Potency was 10.6 µM (active). With `CCCC(=O)c1cc(O)c(O)cc1O` the Potency was “inactive”. With `O=C1c2c(O)cccc2[C@H]([C@@H]2O[C@H](CO)[C@@H](O)[C@H](O)[C@H]2O)c2cc(CO)cc(O)c21` the Potency was “inactive”. For `CC(C)Cc1ccc([C@H](C)C(=O)O)cc1`, the Potency was “inactive”. In the case of `Cc1cc(C(=O)NCCc2ccc(S(=O)(=O)NC(=O)NN3CCCCCC3)cc2)no1`, the Potency is reported as “inactive”. In the case of `Cc1cc(F)ccc1-c1cc(N2CC[C@@H](O)[C@H]2CO)ncc1N(C)C(=O)C(C)(C)c1cc(C(F)(F)F)cc(C(F)(F)F)c1`, the Potency is reported as “inactive”. In the case of `CC1(C)CCC(NC(=O)[C@@H](N)CCC(=O)O)CC1`, the Potency is reported as “inactive”. With `CCN(CC)C(=O)[C@]1(c2ccccc2)C[C@@H]1CN` the Potency was “inactive”. For `O=C1CCCCCCCCCCCCCC1`, the Potency was “inactive”. With `Cc1cc(CC(C)CC(C)(C)C)n(O)c(=O)c1` (stereo not given) (tested in a mixture with another compound) the Potency was 13.3 µM (active). For `CSCCC(N)C(=O)O` (stereo not given), the Potency was “inactive”. In the case of `N=C(N)n1cccn1`, the Potency is reported as “inactive”. For `C(=C\c1ccncc1)/c1ccccc1`, the Potency was 23.7 µM (active). For `NC(=O)[C@H]1O[C@@H](O)[C@H](O)[C@@H](O)[C@@H]1O`, the Potency was “inactive”. With `C=CC[N+]1([C@H]2C[C@H]3[C@@H]4CC[C@H]5C[C@H](O)[C@@H](N6CCOCC6)C[C@]5(C)[C@H]4CC[C@]3(C)[C@H]2OC(C)=O)CCCC1` the Potency was “inactive”. In the case of `CN[C@H](CC(C)C)C(=O)N[C@H]1C(=O)N[C@@H](CC(N)=O)C(=O)N[C@H]2C(=O)N[C@H]3C(=O)N[C@H](C(=O)N[C@@H](C(=O)O)c4cc(O)cc(O)c4-c4cc3ccc4O)[C@H](O)c3ccc(c(Cl)c3)Oc3cc2cc(c3O[C@@H]2O[C@H](CO)[C@@H](O)[C@H](O)[C@H]2O[C@H]2C[C@](C)(N)C(O)[C@H](C)O2)Oc2ccc(cc2Cl)[C@H]1O` (stereo not given in full), the Potency is reported as “inactive”. For `O=C1OC(=O)c2cc(-c3ccc4c(c3)C(=O)OC4=O)ccc21`, the Potency was “inactive”. In the case of `C[C@H](Cc1ccc(O)c(O)c1)[C@@H](C)Cc1ccc(O)c(O)c1`, the Potency is reported as “inactive”. With `NC(N)=NCCCCN=C(N)N` the Potency was “inactive”. In the case of `NC(=O)c1cc[n+](CC2=C(C(=O)O)N3C(=O)[C@@H](NC(=O)C(c4ccccc4)S(=O)(=O)[O-])[C@H]3SC2)cc1` (stereo not given in full), the Potency is reported as “inactive”. In the case of `C/C(=C\C(=O)OCCCCCCCCC(=O)O)C[C@@H]1OC[C@H](C[C@@H]2O[C@H]2[C@@H](C)[C@H](C)O)[C@@H](O)[C@H]1O`, the Potency is reported as “inactive”. In the case of `COc1cc2c(cc1OC)[C@@H](Cc1cc(OC)c(OC)c(OC)c1)[N+](C)(CCCOC(=O)CC/C=C/CCC(=O)OCCC[N+]1(C)CCc3cc(OC)c(OC)cc3[C@H]1Cc1cc(OC)c(OC)c(OC)c1)CC2` (stereo not given in full), the Potency is reported as “inactive”.
